This passage reports survival results from PubChem BioAssay AID463173 (ICCB-Longwood Screening Facility, Harvard Medical School, 2010).

Screen size: about 52,000 compounds; about 4,300 (8.3%) were called active. Rule as the data show it: active = survival mostly below about 52% (no sharp cut-off); inactive = mostly above about 56%. Shown is part of a subset that was picked to be rich in actives.

The experiment concerns DeltatarO mutant. Description: growth inhibition of S. aureus wild type versus tarO mutant, primary screen, teichoic acid synthesis inhibitors, RN4220, OD600 (AID 463173). Particulars: OD600, 18 h, stronger effect = lower value, screened at 18.75 µg/mL (by protocol).
On to `CCOc1ccc(C2C(=O)N(C3CCCCC3)CC(=O)N2C2CCCC2)cc1OC` (stereo not given), for which the survival was 71% (inactive). `COc1ccccc1N1CCN(C(=O)c2cc(-c3ccc(F)cc3)on2)CC1`: the survival is 46% (inactive). To `COc1ccc2c(c1)Cc1sc(NC(=O)c3cccc(F)c3)nc1-2` belongs 67% (inactive). Regarding `Cc1cccc(OC(=O)CSc2nnc(-c3ccc4c(c3)OCO4)o2)c1C`, the survival was 72% (inactive).

As for `COC(=O)c1cc2sc(Cl)cc2n1Cc1nc(-c2ccccc2C)oc1C`, the survival was 78% (inactive).

`COc1ccc(CCNC(=O)CSc2cn(CCNC(=O)c3ccccc3F)c3ccccc23)cc1OC`: the survival is 137% (inactive). Regarding `CCCCc1ccc(C(=O)N/C(=C\c2ccc(C)cc2)C(=O)NC2CCCCC2)cc1`, the survival was 66% (inactive). Take `Cc1ccc(-n2c(SCCC(C)C)nc3sc4c(c3c2=O)CC(C)(C)OC4)cc1`: the survival is 49% (inactive). Regarding `CCC(C(=O)OC(C)C)n1cnc2sc3c(c2c1=O)CCC(C)C3` (stereo not given), the survival was 93% (inactive). Take `COC(=O)c1ccc(NC(=O)CCS(=O)(=O)c2ccc(Br)s2)cc1`: the survival is 60% (inactive).

Consider `O=c1c2oc3ccccc3c2n(Cc2ccccc2F)c(=O)n1Cc1ccccc1`, for which the survival was 46% (active). `CCOC(=O)c1c(-c2ccccc2)oc2ccc(OCc3cccc(Br)c3)cc12`: the survival was 38% (active).

On to `O=C(Cn1cc(C(=O)C2CCCCC2)c2ccccc21)Nc1ccccc1Cl`, for which the survival was 76% (inactive).

Regarding `CCOc1cc(-c2nc(-c3ccc(Br)cc3)no2)cc(OCC)c1OCC`, the survival was 118% (inactive). As to `COc1cc(C(=O)n2nc(-c3ccco3)nc2NCc2ccc(Cl)cc2)cc(OC)c1OC`, the survival is 82% (inactive). For `CCOc1nc(Nc2ccc(OC)cc2)nc(N2CCOCC2)n1` the value was 70% (active). On to `CN(C)c1ccc(C(C(=O)NCC2CCCO2)N(C(=O)Cn2nnc3ccccc32)c2ccc3c(c2)OCO3)cc1` (stereo not given), for which the survival is 90% (inactive).

With `Cc1ccccc1OCC(=O)Nc1nnc(S(=O)(=O)N2CCCCCC2)s1`, the survival is 73% (inactive). As to `CCCN1C(=O)C2(c3ccccc31)c1c(oc3cc(C)c(C)cc3c1=O)C(=O)N2CCCOC` (stereo not given), the survival was 55% (active).

On to `CCn1cc2nc(SCc3cc(C)ccc3C)n(CCc3ccccc3)c(=O)c2n1`, for which the survival was 67% (inactive). To `COc1cccc(NC(=O)Nc2cccc(-c3cn4cccnc4n3)c2)c1` belongs 78% (inactive). `Cc1ccc(-c2nn(-c3ccccc3)c3c2cnc2ccccc23)cc1C`: the survival is 68% (inactive). To `COc1ccc(-c2cc(C(F)(F)F)nc(NCCc3ccccc3)n2)cc1OC` belongs 63% (inactive); to `COc1ccc(N2CC(NC(=O)c3ccc(Br)o3)CC2=O)cc1` (stereo not given), 81% (inactive); to `CC1CCN(S(=O)(=O)c2ccc3c(ccc(=O)n3CC(=O)Nc3ccc(C(C)C)cc3)c2)CC1`, 0% (active). Take `Cc1cc(C)cc(N(CC(=O)NCc2ccco2)C(=O)c2snc(C(N)=O)c2N)c1`: the survival was 93% (inactive). Regarding `Cn1nccc1C(=O)NCc1ccc2c(c1)CCN2C(=O)c1ccc(F)cc1`, the survival is 65% (inactive). Take `CN1CCN(C2=NC(=O)/C(=C\C=C/c3ccccc3)S2)CC1`: the survival is 79% (inactive). For `O=S(=O)(c1cccc(S(=O)(=O)N2CCOCC2)c1)N1CCCCCC1`, the survival is 91% (inactive). For `COC(=O)c1cccc(NC(=O)Nc2cc(C(=O)NCc3cccc(F)c3)ccc2N2CCCC2)c1` the value was 91% (inactive); for `CC(=O)Nc1nc2n(n1)C(c1ccc(F)cc1)C=C(c1ccc(Cl)cc1)N2` (stereo not given), 59% (inactive); for `COc1ccccc1OCCCn1c(C2CC(=O)N(c3ccccc3Cl)C2)nc2ccccc21` (stereo not given), 75% (inactive). As for `CCOc1cc(-c2nnc(SCC(=O)NCc3ccc(C)cc3)nc2-c2ccc(OC)c(OCC)c2)ccc1OC`, the survival is 78% (inactive).

On to `CCOC(=O)Cn1c(=O)n(CC2CCCO2)c2nc(-c3ccc(OCC)cc3)nc(C(N)=O)c21` (stereo not given), for which the survival is -2% (active).

For `CCOc1cccc2cc(-c3nc4sc5c(c4c(=O)[nH]3)CCC(C(C)(C)C)C5)c(=O)oc12` (stereo not given), the survival was 79% (inactive). For `CCOc1ccc(N2CC(c3nc4ccccc4n3CCOc3ccccc3)CC2=O)cc1` (stereo not given) the value was 33% (active); for `Cc1nc2nc(NCc3ccc(Br)cc3)[nH]n2c(=O)c1Cc1ccccc1`, 39% (active); for `CC(=O)Nc1ccc(NC(=O)c2cc3c(=O)n(Cc4cccnc4)ccc3nc2C)cc1`, 57% (inactive).

Consider `O=C(CSc1nc2c(c(=O)[nH]1)CN(Cc1ccc3c(c1)OCO3)CC2)Nc1ccc(F)cc1`, for which the survival is 75% (inactive).

With `Cc1ccc(-c2noc(-c3nnn(CC(=O)Nc4ccc(C)cc4Cl)c3N)n2)cc1`, the survival is 83% (inactive). `CC(=O)c1cccc(NC(=O)c2nc(-c3ccc(C)cc3)n3c2CCCCC3)c1`: the survival is 34% (active).

`Cc1ccc(OCC(=O)Nc2ccc(S(=O)(=O)Nc3ncccn3)cc2)c(C(C)(C)C)c1`: the survival was 47% (active).

Consider `CCC(Sc1nc2ncccc2[nH]1)C(=O)Nc1ccccc1F` (stereo not given), for which the survival is 112% (inactive). Regarding `Cc1ccc(-c2nc3ncccc3o2)cc1NC(=O)c1cccc(OCC(C)C)c1`, the survival is 42% (active). For `CCOc1ccc(CN(C(=O)c2cc(=O)c3cc(C)cc(C)c3o2)C2CCS(=O)(=O)C2)cc1` (stereo not given) the value was 56% (inactive); for `COc1ccc(S(=O)(=O)N(CC(=O)Nc2cccnc2)c2ccc(Cl)cc2)cc1`, 30% (active).

`CC(C(=O)NCc1ccccc1)N1Cc2ccccc2C1=O` (stereo not given): the survival is 95% (inactive). On to `O=C(NCCCN1CCN(c2ccccc2)CC1)c1sc2ncccc2c1-n1cccc1`, for which the survival is 91% (inactive).

Consider `Cc1ccc(CNC(=O)c2cnn3c(C)c(Cc4c(F)cccc4Cl)c(C)nc23)cc1`, for which the survival is 70% (inactive). For `Cc1cccc(Cn2c(-c3cccs3)nc3ccccc32)c1`, the survival is 2% (active). On to `C=CCc1c(C)nc2nc(SCC(=O)Nc3cccc(Cl)c3)nn2c1C`, for which the survival is 102% (inactive). For the compound `O=C(NCCSc1c[nH]c2ccccc12)c1ccc(Cl)cc1`, the survival was 47% (active). In the case of `CCc1ccc(CNC(=O)CN2C(=O)C3CCCCN3c3ccc(C(=O)N4CCCC4)cc32)cc1` (stereo not given), the survival was 75% (inactive). For `Cc1ccc(C2=CC(c3c(F)cccc3Cl)n3ncnc3N2)cc1C` (stereo not given) the value was 64% (inactive). Regarding `CCOC(=O)c1ccc(NC(=O)c2cc(=O)c3cc(CC)ccc3o2)cc1`, the survival was 62% (inactive). With `CCOc1ccc(CCNC(=O)c2cc3c(=O)oc4ccc(C)cc4c3s2)cc1OCC`, the survival was 67% (inactive).

Regarding `Cc1ccc(S(=O)(=O)NCC(c2ccc(N(C)C)cc2)N2CCc3ccccc32)cc1C` (stereo not given), the survival is 131% (inactive). For `OC1(c2ccccc2)CCN(Cc2ccccc2)CC1`, the survival is 73% (inactive). For the compound `COc1ccccc1Cn1cc(C(=O)c2ccc(Cl)cc2)c(=O)c2ccccc21`, the survival was 83% (inactive). `COc1ccc(-c2noc(C3CC(=O)N(c4ccc5c(c4)OCCO5)C3)n2)c(OC)c1` (stereo not given): the survival was 98% (inactive).

For `O=C(Nc1ccc(F)cc1F)C1CCN(S(=O)(=O)c2ccc3[nH]c(=O)ccc3c2)CC1`, the survival is 83% (inactive).

On to `Cc1cc(C)cc(NC(=O)CCCn2nc(C)c3c(C)n(-c4ccccc4)nc3c2=O)c1`, for which the survival is 80% (inactive).

Take `COc1ccccc1-c1nnc(C2CCN(S(=O)(=O)c3ccccc3)CC2)o1`: the survival is 84% (inactive). For the compound `Cc1cc2nc(-c3ccc(OCc4ccccc4Cl)cc3)cc(C(F)(F)F)n2n1`, the survival was 25% (active). To `CC(=O)Nc1nc(SCc2ccccc2Cl)n[nH]1` belongs 91% (inactive); to `COc1cc(C2CC(=O)N(Cc3cccc(F)c3)c3ccccc3S2)cc(OC)c1OC` (stereo not given), 103% (inactive). In the case of `OCc1cnc(SCc2ccc(F)cc2)n1Cc1ccc(F)cc1`, the survival was 88% (inactive). As for `CCN1CCC(N(Cc2ccc3c(c2)OCO3)C(=O)Nc2cc(Cl)ccc2C(=O)OC)CC1`, the survival is 126% (inactive). For the compound `Cc1nnc(NC(=O)CSc2nc3c([nH]c4ccccc43)c(=O)n2-c2ccc(Cl)cc2)s1`, the survival is 73% (inactive). As for `Cc1ccc(CCNc2ncnc3onc(-c4ccc(F)cc4)c23)cc1`, the survival is 83% (inactive). Turning to `Cc1ccc(S(=O)(=O)N2CCCc3cc(NS(=O)(=O)c4ccc(F)cc4)ccc32)cc1`, the survival was 74% (inactive). For the compound `COc1cccc(C(=O)Nc2nc3nc(C)c(C)c(=O)n3[nH]2)c1`, the survival is 104% (inactive). Regarding `Cc1ccc(Cl)cc1N1CCN(C(=O)C2CCCN(Cc3nc(-c4cccc(Cl)c4)oc3C)C2)CC1` (stereo not given), the survival is 66% (inactive). As to `Cc1ccccc1Nc1c(-c2cccnc2)nc2ccc(Cl)cn12`, the survival was 92% (inactive).

For `O=C(CCS(=O)(=O)c1nc(-c2ccc3c(c2)OCO3)cc(C(F)(F)F)n1)Nc1ccc(Br)cc1`, the survival was 94% (inactive).

For the compound `Nc1nnc(CCN2C(=O)CSC2=O)s1`, the survival was 95% (inactive). As to `Cc1ccc(-c2nnc(NC(=O)c3ccc4c(c3)OCCO4)o2)c(C)c1`, the survival is 96% (inactive).

For `CCOC(=O)c1ccc(CN(Cc2ccc(F)cc2)S(=O)(=O)c2ccc(F)c(C(=O)Nc3ccc(Cl)cc3F)c2)cc1`, the survival was 79% (inactive).

For the compound `CC1(C)CC(=O)C(C=NCc2ccccc2)=C(O)C1`, the survival was 95% (inactive). On to `Cc1ccc(S(=O)(=O)N2CCc3cc(C(=O)NCCc4ccccc4)ccc32)cc1`, for which the survival was 104% (inactive). Consider `COc1cc(-c2nnc(SCC(=O)Oc3ccccc3Cl)o2)cc(OC)c1OC`, for which the survival is 84% (inactive).

In the case of `COc1ccc2oc(=O)c(-c3cn4c(n3)sc3cc(F)ccc34)cc2c1`, the survival was 76% (inactive). For `Cn1ncc2c(Nc3cccc(F)c3)ncnc21` the value was 117% (inactive); for `CC(C)Cn1c(N2CCN(C(=O)c3sc4ccccc4c3Cl)CC2)nc2ccccc21`, 89% (inactive); for `COc1ccc(C(=O)N(Cc2ccco2)Cc2ccc(C)o2)cc1`, 71% (inactive).
